Results reported in PubChem BioAssay (Tox21).
Results filed as inconclusive are left out. Activity calls are given as the source filed them. The call rests on the fitted dose curve; in most records, active means well fitted cell-killing curve with a large enough effect in the repeat runs; inconclusive means weak or mixed curves, or effect the other way; inactive means flat fitted curve, though single readings scatter.

Assay: qHTS assay to identify small molecule that activate the aryl hydrocarbon receptor (AhR) signaling pathway - cell viability counter screen (AID 743086);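 further: HepG2 liver cells carrying the AhR DRE luciferase reporter; nearly all actives have a fitted effect of over 45% in size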
Conditions: HepG2-AhR-luc viability, CellTiter-Fluor, 24 h; series mostly up to 70.3 µM; viability change, negative = cytotoxic: at the top concentration
Source text: U.S. Tox21 Program National Center for Advancing Translational Sciences [NCATS] NIH Chemical Genomics Center [NCGC] U.S. Environmental Protection Agency [EPA] National Institutes of Environmental Health Sciences [NIEHS] National Toxicology Program [NTP] U.S. Food and Drug Administration [FDA] Tox21 Assay overview: The Aryl hydrocarbon Receptor (AhR), a member of the family of basic helix-loop-helix transcription factors, is crucial to adaptive responses to environmental changes. AhR mediates cellular responses to environmental pollutants such as aromatic hydrocarbons through induction of phase I and II enzymes but also interacts with other nuclear receptor signaling pathways A cell based HepG2-AhR-luc assay (HG2L7.5c1 cell line, developed by Dr. Michael S. Denison, University of California at Davis) was used to assess the activation of AhR. HepG2 (human hepatocellular carcinoma) cells were stably transfected with an Ah receptor-responsive firefly luciferase reporter gene plasmid containing 20 dioxin responsive elements and luciferase reporter gene. Increased luciferase activity can be used to identify the compounds that induce AhR activation. The cytotoxicity of the compounds screened against the HepG2-AhR-luc cell line was tested in parallel by measuring the cell viability using CellTiter-Fluor assay in the same wells.
Tox21 Assay Protocol Summary: 4000 cells in 5 uL/well were dispensed into white wall/solid bottom 1536-well plates using a Multidrop Combi (Thermo Fisher Scientific Inc., Waltham, MA) dispenser. After the assay plates were incubated at 37C for 5 h, 23 nL of compound or DMSO vehicle was transferred to the assay plates by a pintool station (Kalypsys, San Diego, CA). The plates were incubated at 37C for 24 hr. For cell viability measurement, 1 ul/well of CellTiter-Fluor reagent (Promega, Madison, WI) was added into the assay plates using a Flying Reagent Dispenser (FRD) (Aurora Discovery, CA),and then the assay plates were incubated at 37C for 30 min. The fluorescence intensity in the plates was measured using a ViewLux plate reader (PerkinElmer, Shelton, CT), followed by the addition of 4 uL of ONE-Glo Luciferase Assay reagent (Promega) using an FRD (Aurora Discovery). After the assay plates were incubated at room temperature for 30 min, luminescence intensity was measured using a ViewLux plate reader (Perkin Elmer).
On the % scale 0 is the no-effect control and ±100 the full control effect.

SMILES | viability change, negative = cytotoxic | outcome
CN(C)CCCN(C)C | -2.64% [at 8.47 µM] (inactive) | –
O=S(=O)(O)CC(O)CCl (stereo not given) | -1.09% (inactive) | –
CCCCCCCCCCCBr | -3.17% (inactive) | –
Cc1cc(N)no1 | -0.305% [at 95 µM] (inactive) | –
C/C(=N\O)c1ccc(OCC(=O)N2CCCCC2)cc1 | 6.05% (inactive) | –
CC1(C)S[C@@H]2[C@H](NC(=O)Cc3ccccc3)C(=O)N2[C@H]1C(=O)O (tested in a mixture with another compound) | 13.8% (inactive) | –
CC(=O)OC1CCC(C(C)(C)C)CC1 (stereo not given) | -2.3% (inactive) | –
CC(C)c1cc(C(C)C)cc(C(C)C)c1 | -4.64% (inactive) | –
CCCCCC(=O)CC | 12.6% [at 95 µM] (inactive) | –
Clc1cc(Cl)c(Cl)c(Cl)c1Cl | 1.96% (inactive) | –
O=C(O)/C=C(\CC(=O)O)C(=O)O | -18.1% (inactive) | –
C=CCN1CCc2nc(N)sc2CC1 | -6.19% (inactive) | –
CCCCOCCCC | -0.011% (inactive) | –
CC(CC(=O)Cl)CC(C)(C)C (stereo not given) | -3.23% [at 95 µM] (inactive) | –
Cc1ccc(O)c([N+](=O)[O-])c1 | 6.95% [at 95 µM] (inactive) | –
C/C=C(\C)C=O | -3.61% [at 95 µM] (inactive) | –
CCCC(=O)CC | -2.03% [at 95 µM] (inactive) | –
Cc1ccccc1C#N | 0.87% (inactive) | –
CCCCCCCCCCCCCCCC/C=C/C1CC(=O)OC1=O (stereo not given) | -0.414% (inactive) | –
CC(=O)Nc1ccc(S(=O)(=O)Nc2cc(C)on2)cc1 | -1.4% (inactive) | –

SMILES | viability change, negative = cytotoxic | outcome
CCOC(=O)CC | 7.16% (inactive) | –
O=Cc1ccc(C(=O)O)cc1 | -17.2% [at 95 µM] (inactive) | –
CC(C)(C)C(=O)CC(=O)C(C)(C)C | 0.605% [at 95 µM] (inactive) | –
CC(=O)SCC(CC(=O)c1ccc(C)cc1)C(=O)O (stereo not given) | -13% (inactive) | –
CCN(CC)CC | -0.785% [at 95 µM] (inactive) | –
CCCCCCCCCCCCCC(=O)OCC | -3.66% (inactive) | –
CC(O)CCCCn1c(=O)c2c(ncn2C)n(C)c1=O (stereo not given) | -3.48% (inactive) | –
CC/C=C\CCCCCCCCCCOC(C)=O | 1.13% (inactive) | –
CC[N+](C)(CC)CC | 1.62% (inactive) | –
CCN1CCN(C(=O)N[C@@H](C(=O)N[C@@H]2C(=O)N3C(C(=O)O)=C(CSc4nnnn4C)CS[C@H]23)c2ccc(O)cc2)C(=O)C1=O | 3.06% (inactive) | –
CN(C)CCc1c[nH]c2ccc(CS(=O)(=O)N3CCCC3)cc12 | 13.1% (inactive) | –
CN1C(CCl)Nc2cc(Cl)c(S(N)(=O)=O)cc2S1(=O)=O (stereo not given) | -0.0984% (inactive) | –
C[C@]12C=CC(=O)C=C1[C@@H](F)C[C@@H]1[C@@H]2[C@@H](O)C[C@@]2(C)[C@H]1CC[C@]2(O)C(=O)CO | – | inactive
Cc1ccc(S(=O)(=O)NC(=O)NN2CC3CCCC3C2)cc1 (stereo not given) | -0.632% [at 32.5 µM] (inactive) | –
C=CCOC(=O)CCCCCCCC | -9.59% [at 95 µM] (inactive) | –
OCCC(F)(F)C(F)(F)C(F)(F)C(F)(F)C(F)(F)C(F)(F)F | 0.415% (inactive) | –
CC[C@@]1(c2ccccc2)NC(=O)N(C)C1=O | -0.914% (inactive) | –
COc1ccc2cc(CCC(C)=O)ccc2c1 | 8.67% [at 32.5 µM] (inactive) | –
C=C(C)C(=O)OCCCC | 5.93% [at 95 µM] (inactive) | –
CC(CN1CC(=O)NC(=O)C1)N1CC(=O)NC(=O)C1 (stereo not given) | -4.28% (inactive) | –
